PubChem BioAssay AID449762 (Southern Research Specialized Biocontainment Screening …, 2010)
Out of some 330,000 compounds screened, about 1,900 (0.58%) were called active. Another 4% or so got no clear call; they are omitted. These entries were drawn from the full list. Results with a measured potency or affinity are listed apart. Values without a mark were called inactive. Cut-off read from the data, not from the text of the source: inconclusive = inhibition above about 70% without an active follow-up result; inactive = below that.

Test: M. tuberculosis growth inhibition, HTS (AID 449762);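 note: bacterial growth assessed after seven days of incubation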
Details: M. tuberculosis H37Rv growth inhibition, 7H9 media; at 25 µM; hits give high values

Structure (SMILES) | inhibition [%]
CN1/C(=C\C(=O)COC(=O)c2ccc(O)c(O)c2)C(C)(C)c2ccccc21 | 25
Oc1ccc(CCNc2c3ccccc3nc3ccccc23)cc1O | -2.38
O=C(Nc1ccc2c(c1)OCO2)c1c(F)c(F)c(F)c(F)c1F | 2.74
Cc1sc2ncnc(N3CCCCC3)c2c1C | 5.45
Cc1ccc(OCC(=O)NNC(=O)C2CCN(c3ncnc4sc(C)c(C)c34)CC2)cc1 | 42
CSc1ccccc1NC(=O)CN1c2ccccc2CC1C (stereo not drawn) | 7.66
CCOC(=O)Cc1csc(NC(=O)COc2ccccc2OCC)n1 | -11.5
CCOC(=O)Cc1csc(NC(=O)CCSc2ccccc2)n1 | 5.94
COC(=O)CSc1ncnc2c1sc1nc(N3CCOCC3)c3c(c12)CCCC3 | -2.32
COC(=O)c1ccc(CSc2ncnc3c2sc2nc(N4CCOCC4)c4c(c23)CCCC4)o1 | -0.71
O=c1cnnc(Nc2ccc(Nc3ccccc3)cc2)[nH]1 | 14
CC(C)c1ccc(NC(=O)CCS(=O)(=O)c2cccc3nonc23)cc1 | 6.08
O=C(C1CCC1)N1CCN(S(=O)(=O)c2ccc(F)cc2)CC1 | -11
CCOc1ccc(/C=C2/C(=N)N3OC(C)=CC3=NC2=O)cc1OC | 2.41
CN(CCO)c1cc(N2CCCCC2)c2nonc2c1[N+](=O)[O-] | -7.07
CN(CCO)c1cc(N2CCC3(CC2)OCCO3)c2nonc2c1[N+](=O)[O-] | -10.9
Cc1cc(C)cc(NC(=O)CCn2c(=S)[nH]c3ccccc3c2=O)c1 | 3.81
Cc1cccc(OCCCCNCc2ccccc2)c1 | 0.71
Clc1ccc(Cl)c(OCCCCNCc2ccccc2)c1 | 6.87
COc1cc(Br)c(/C=C/c2ccc3cccc(O)c3n2)cc1OC | 15.4
COc1ccc(Br)cc1/C=C/c1ccc2cccc(O)c2n1 | 69.8

Structure (SMILES) | inhibition [%]
On1c(-c2ccc(Cl)cc2)nc2ccccc21 | 67.2
COc1cc(CNn2nnnc2N)cc(Br)c1OCc1c(Cl)cccc1Cl | 0.85
Cc1ccc(N2CCN(S(=O)(=O)N3CCCCC3)CC2)cc1C | -2.98
CCOC(=O)C1=C(C)NC(SCC(N)=O)=C(C#N)C1c1cccs1 (stereo not drawn) | -3.02
CCOC(=O)C1=C(C)NC(SCC(=O)Nc2cc(C)on2)=C(C#N)C1c1cccs1 (stereo not drawn) | -1.09
O=C(COC(=O)c1cc(=O)[nH]c2ccccc12)NC(=O)c1ccccc1 | -1.53
COc1ccc(Nc2nc(CC(C)=O)ns2)cc1OC | -2.22
O=C1CN(C(=O)CN2C(=O)NC(c3ccccc3)(c3ccccc3)C2=O)c2ccccc2N1 | -4.74
O=C(c1ccc(-c2cccc(C(F)(F)F)c2)o1)N1CCCCCCC1 | 4.53
CC(=O)N1CCN(C(=O)c2ccc(-c3cccc(C(F)(F)F)c3)o2)CC1 | -1.68
CCCCS(=O)(=O)N1CCC(C(=O)Oc2ccccc2OC)CC1 | 28.5
Cc1ccc(C(C(=O)Nc2ccc3c(c2)OCO3)N(C)C(=O)Cc2c[nH]c3ccccc23)cc1 (stereo not drawn) | -1.34
C/C(=C\C(=S)Nc1ccccc1)Nc1ccccc1 | 3.81
C/C(=C\C(=S)Nc1ccccc1)Nc1cccc2ccccc12 | 64.1
O=C(CC1CCCCC1)NCCCN1CCOCC1 | -0.7
O=C(CSc1nc2[nH]c(=O)cc(O)c2s1)Nc1ccc(Br)cc1 | -3.77
CC(=O)N1CCc2cc(Br)cc(S(=O)(=O)NCC3CCCO3)c21 (stereo not drawn) | 0.13
COc1cc2cc(C(=O)N(C)Cc3ccccc3)[nH]c2cc1OC | 6.88
COCCCn1c(SCc2ccccc2)nc2cc(OC)c(OC)cc2c1=N | -2.27
COCCCn1c(SCc2ccc(OC)cc2)nc2cc(OC)c(OC)cc2c1=N | -4.77
O=C(CN1C(=O)NC2(CCCC2)C1=O)OCc1cccc(Br)c1 | -6.4

Structure (SMILES) | inhibition [%]
O=C(NC1CCSc2ccccc21)c1ccccc1F (stereo not drawn) | 12.7
O=C(NC1CCSc2ccccc21)c1ccccc1Cl (stereo not drawn) | 43.4
COc1ccc(OCc2n[nH]c(=S)n2-c2ccc(C)cc2)cc1 | 3.01
Cc1cc(=O)[nH]c(N/N=C/c2c(C)nn(-c3ccc(F)cc3)c2Cl)n1 | 0.52
Cc1ccc(-c2nc(N=Nc3ccc(O)cc3)n[nH]2)cc1 | 4.83
Oc1ccc(N=Nc2n[nH]c(-c3ccc(Br)cc3)n2)cc1 | 4.79
CCC(CO)Oc1cc(NC(=O)c2ccc(N)cc2)c2ncn(C(C)C)c2c1 (stereo not drawn) | 4.76
CCOc1ccc(-c2[nH]ncc2-c2ccccc2)c(O)c1 | 9.38
O=[N+]([O-])c1ccc(COc2ccc(-c3[nH]ncc3-c3ccccc3)c(O)c2)cc1 | -2.72
COc1ccc(-c2[nH]ncc2-c2ccc(Cl)cc2)c(O)c1 | 41.7
COc1ccc(-c2cn[nH]c2-c2ccc(OCc3ccc([N+](=O)[O-])cc3)cc2O)cc1 | 8.94
Cc1cc(N2C(=O)C3CC=CCC3C2=O)cc(C)c1Br (stereo not drawn) | 4.22
CC(=NNC(=O)c1ccc(NS(=O)(=O)c2ccc(Br)cc2)cc1)c1cccnc1 | 9.29
CC(C)Cc1nc2sc3c(=O)[nH]cnc3c2c2c1CCCC2 | 1.08
CCN(CC)C(=O)CNC(=S)N(CCCN1CCOCC1)Cc1cccs1 | 1.2
CCc1cc(-c2[nH]ncc2-c2ccc([N+](=O)[O-])cc2)c(O)cc1OC | 1.64
CCCn1c(NC(=S)Nc2ccccc2)nc2ccccc21 | 2.43
CCCCn1c(NC(=S)Nc2ccccc2)nc2ccccc21 | 2.6
CSc1nc2ccsc2c(=O)n1-c1ccccn1 | -2.21
CCn1c(C)nc2cc(C(=O)OCCC(F)(F)F)ccc21 | -1.06
CCn1c(C)nc2cc(C(=O)OC)ccc21 | -7.44
